Compound activity from PubChem BioAssay.
The list is not random: actives were taken first. Their share in the collection is about 1.4%.
MOR-DOR ag – agonists of human mu-delta opioid receptor heterodimerization | P35372+P41143 | cells, OPRM1-OPRD1 heterodimerization, luminescence | activation, % at 9.3 µM | 0.3% of 340,000 active | AID 504326; in the data active = activation above about 18%;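 also: 0% = vehicle-treated cells and 100% = reference agonist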
MIN6 prolif – induces beta-cell replication in MIN6 cells. 0.29% of 330,000 active. proliferation, % at 10 µM. MIN6 cells proliferation, ATPlite luminescence, 48 h; cells starved in 0.2% serum; 100% = growth in 10% serum;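 active = compounds whose signal lies at least 3.5 SD above the mean of all wells on their plate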;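 also: 0% = DMSO-treated cells in low-serum medium and 100% = 10% serum control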
MOR-DOR inv ag-1 – inverse agonist of human OPRM1-OPRD1 heterodimerization; cell-based MOR-DOR heterodimer luminescence, inverse agonism; 0.21% of 340,000 active; inhibition, % at 9.3 µM; P35372+P41143; in the data active = inhibition above about 22%, passing the limit was not always enough;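 also: 0% = cells with DMSO and 100% = wells without cells with DMSO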
HTR5A ag ctr – activates human HTR5A in OPRM1-OPRD1 agonist counter-screen | P47898 | HTR5A agonist assay, luminescence, cell-based | activation, % at 9.3 µM | 0.61% of 340,000 active | AID 504692; in the data active = activation mostly above about 9.5%, no sharp cut-off; inactive = mostly below about 7.6%;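 also: 0% = cells with vehicle only and 100% = reference agonist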
Target sequence (P47898 whole entry, looked up): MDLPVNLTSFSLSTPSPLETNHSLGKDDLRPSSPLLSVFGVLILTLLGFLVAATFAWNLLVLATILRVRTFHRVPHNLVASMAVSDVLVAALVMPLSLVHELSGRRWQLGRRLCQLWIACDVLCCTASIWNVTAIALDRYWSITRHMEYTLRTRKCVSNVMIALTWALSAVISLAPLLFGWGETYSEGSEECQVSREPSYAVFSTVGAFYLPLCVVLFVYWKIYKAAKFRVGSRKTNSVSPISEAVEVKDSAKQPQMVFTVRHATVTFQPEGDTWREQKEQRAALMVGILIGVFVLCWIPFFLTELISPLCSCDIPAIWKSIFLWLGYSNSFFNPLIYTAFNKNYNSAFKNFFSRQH
pCIP destab – p/CIP protein destabilization | AID 1984 | 0.01% of 290,000 active | decrease of EGFP signal, % at 10 µM | F442A p/CIP-EGFP cells, EGFP fluorescence, 16 h | Q05BA5;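 active = EGFP signal decrease of at least 30% at 10 µM or well 3 SD below plate mean, unless failing retest; inactive = the rest, including hits failing retest or dose response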
HTR5A inv ctr – HTR5A inverse agonism, opioid heterodimer counter-screen | HTR5A cell line, luminescence | AID 504634 | inhibition, % at 9.3 µM | 0.083% of 340,000 active; in the data active = inhibition mostly above about 23%, no sharp cut-off; inactive = mostly below about 18%;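 also: 0% = cells with DMSO and 100% = no-cell wells with DMSO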
MOR-DOR inv ag-2 – counter-screen for HTR5A inverse agonists: OPRM1-OPRD1 heterodimerization inverse agonism. shares compounds with HTR5A inv ctr. U2OS counter-screen cells, complementation luminescence. inhibition, % at 9.3 µM. 190 tested, under 10 active. AID 504912;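 also: 0% = cells with DMSO and 100% = wells without cells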
HTR5A inv conf – confirmation of human HTR5A inverse agonists. shares compounds with HTR5A inv ctr. HTR5A-expressing cells, inverse agonism, luminescence. inhibition, % at 9.3 µM. 190 tested, under 10 active. AID 504916;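 also: 0% = cells with DMSO and 100% = no cells with DMSO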
The depositor's hits bear a star; nt = not tested or not shown. Unless noted, no rule for the calls is given here.

SMILES	MOR-DOR ag	MIN6 prolif	MOR-DOR inv ag-1	HTR5A ag ctr	pCIP destab	HTR5A inv ctr	MOR-DOR inv ag-2	HTR5A inv conf
COc1cc(N)c2ncccc2c1Br	2.3	nt	-11.1	1.2	nt	-4.9	nt	nt
CNc1c(C(=O)O)ccc2c1C(=O)c1ccccc1C2=O	-1.8	0.0	11.9	-8.6	-14.5	36.2*	-193.5	-19.7
COc1nc(NC(C)(C)C)nc(Oc2ccc(=O)n(C)n2)n1	-1.1	3.2	6.0	3.6	7.8	-7.6	nt	nt
O=C(COc1coc(CN2CCc3ccccc3C2)cc1=O)Nc1ccc(F)cc1F	-2.7	-2.1	14.2	-25.8	nt	63.1*	-14.2	8.6
CCOc1cc(C(c2c(C)[nH][nH]c2=O)c2c(C)[nH][nH]c2=O)cc([N+](=O)[O-])c1O	-7.6	-4.3	34.5	-8.1	2.5	28.7*	41.7*	15.3
C/C(=N\NC(=S)NCc1ccccc1)c1ccc2ccccc2c1OC(F)F	2.1	-6.6	-11.1	-22.0	-0.7	54.2*	-24.2	4.5
O=S(=O)(c1ccc(Br)cc1Cl)N1CCN(CCO)CC1	-3.8	-2.1	17.8	1.8	-9.9	-7.8	nt	nt
O=C(CNS(=O)(=O)c1c(F)cccc1F)NC1CCCc2ccccc21 (stereo unspecified)	-3.4	-1.0	14.8	-0.7	nt	2.6	nt	nt
Cc1cc(C(=O)CN2C(=O)C(=O)N(CCC3=CCCCC3)C2=O)c(C)n1C	-3.2	-3.4	13.9	-14.9	nt	36.8*	-413.0	-58.5
Cc1n[nH]c(=S)n(NC(=O)CC(=O)Nn2c(=S)[nH]nc(C)c2=O)c1=O	3.1	-0.8	-16.9	-23.6	3.8	65.2*	-84.6	16.1
COc1ccc(-c2csc3ncnc(N4CCN(c5ccccc5Cl)CC4)c23)cc1	-1.1	-7.0	5.7	-2.0	-6.7	14.1	nt	nt
NNc1nc(Nc2ccccc2)nc(N2CCCCC2)n1	3.6	-0.8	-20.9	-9.4	-0.1	34.5*	-23.6	-156.8
CC(=O)c1ccc(NC(=O)C(C)OC(=O)/C=C/c2ccco2)cc1 (stereo unspecified)	-3.3	-4.0	17.4	-0.9	nt	3.8	nt	nt
COc1ccc(N(C(=O)c2ccco2)C(C(=O)NC2CCCCC2)c2cccs2)cc1OC (stereo unspecified)	-2.1	1.3	12.1	5.7	-11.2	-15.8	nt	nt
COc1cc(/C=C/C(=O)c2ccc(O)cc2)ccc1OCC#N	-2.9	-6.1	16.2	-14.1	9.5	48.0*	-20.2	0.3
COc1ccc(NC(=O)N(C)C[C@H]2Oc3ccc(NC(=O)CCN4CCOCC4)cc3C(=O)N([C@H](C)CO)C[C@@H]2C)cc1	-0.4	-0.1	2.5	1.3	nt	-20.3	nt	nt
Oc1cccc2ccc(/C=C/c3ccccc3Br)nc12	-4.9	-4.9	25.0	-16.9	3.7	61.8*	19.6	51.3*
CC(=O)N1C2CCCCC2S[C@H]2CCCCC21 (stereo partly specified)	-3.5	-0.3	21.2	0.2	0.4	33.7*	-17.8	-19.3
Cc1ccc(O)c(NC(=S)NC(=O)c2ccccc2Cl)c1	-2.4	-0.5	12.7	-7.6	24.6	21.4*	3.7	-19.1
Cn1cnc(S(=O)(=O)N2CCN(c3cccc(Cl)c3)CC2)c1	-1.4	4.0	7.4	1.4	1.3	37.8*	-14.8	-193.3
CSc1ccc(/C=C/c2ccc3cccc(O)c3n2)cc1	2.4	-5.2	-12.2	-8.8	-1.8	23.6*	-21.0	16.7
Cc1nn(-c2ccccc2)c(C)c1C(=O)OC(C)C(=O)NC1CCCCC1 (stereo unspecified)	0.3	-2.3	-1.6	-1.7	nt	6.1	nt	nt
Cc1ccsc1/C=C/c1ccc2cccc(O)c2n1	2.8	-5.6	-12.2	-11.7	3.9	32.1*	-84.1	20.9
Cn1c(N)c(C(=O)COC(=O)CNC(=O)c2ccccc2F)c(=O)n(C)c1=O	-2.6	1.1	13.9	1.6	nt	-5.7	nt	nt
CCN(C(=O)C(C)OC(=O)c1nn(-c2ccccc2C(F)(F)F)cc1O)c1ccccc1 (stereo unspecified)	-3.3	-2.8	16.7	-2.3	nt	9.1	nt	nt
Cc1noc(/C=C/c2ccco2)c1S(=O)(=O)N1CCC(C(=O)NCc2ccco2)CC1	-3.0	-1.1	13.3	-9.8	0.1	27.0*	-9.1	-7.6
NNc1nc(Nc2ccc([N+](=O)[O-])cc2)nc(N2CCCCCC2)n1	-3.7	-1.0	19.1	-3.4	-9.8	16.0	nt	nt
